Where “and” joins values, the source holds several entries; their conditions need not be identical. Identical values can stand only once. Results filed as inconclusive are left out. Some structures have more than one record in an assay (separate samples or runs), and their calls can disagree. Calls of active or inactive are those of the source. Rule for the calls, unless noted: active = hit-call score of the fitted dose curve at least 0.9, where 1 is the maximum; inactive = score below 0.9.
Columns and labels:
[1] = read-out: Interleukin-8 (IL8), CXCL8 (gene 3576); test: BSK_3C_IL8: BioMAP Diversity Plus: 3C Assay for Interleukin-8 (IL8) Biomarker Activity (AID 2283020); details: primary human endothelial cells (HUVEC); actives raise or lower the signal
In short: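 IL-8 was measured by ELISA in HUVEC cultures 24 h after chemical dosing, with gain or loss of signal fitted relative to DMSO. Parallel SRB total-protein staining tracked overt cytotoxicity.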

[2] = read-out: Monokine induced gamma interferon (MIG), CXCL9 (gene 4283); test: BSK_3C_MIG: BioMAP Diversity Plus: 3C Assay for Monokine induced gamma interferon (MIG) Biomarker Activity (AID 2283021); details: primary human endothelial cells (HUVEC); actives raise or lower the signal
In short: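 ELISA measurement of MIG in human umbilical vein endothelial cells 24 h after treatment. Cytotoxicity tracked by SRB staining in parallel cultures; gain or loss of signal fitted relative to DMSO.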

[3] = molecular target: human Vitamin D Receptor (VDR), VDR (gene 7421) (UniProt P11473); test: ATG_VDR_TRANS: Attagene TRANS-FACTORIAL HepG2 Assay for human Vitamin D Receptor (VDR) (AID 2283022; active = hit-call score of the fitted dose curve at least 0.9, where 1 is the maximum)
In short: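 HepG2 cells were transiently transfected with multiple GAL4-UAS reporter units, so signal reflects exogenous chimeric receptor-Gal4 activity. After 24 h compound exposure, reporter mRNA was measured by RT-PCR, fluorescent labelling and capillary electrophoresis, fitted for gain of signal versus DMSO.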

[4] = BSK_3C_SRB: Viability Assessment in the BioMAP Diversity Plus: 3C Assay (AID 2283023); details: primary human endothelial cells (HUVEC);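 note: fitted both ways against DMSO so a hit may be signal rise or drop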
In short: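 Primary human umbilical vein endothelial cells in the 3C system were read 24 h after compound dosing. Total protein was stained with 0.1% sulforhodamine B after 10% TCA fixation and read at 560 nm, with bidirectional fitting against DMSO as baseline.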

[5] = read-out: Matrix Metallopeptidase 1 (MMP1), MMP1 (gene 4312); test: BSK_BE3C_MMP1: BioMAP Diversity Plus: BE3C Assay for Matrix Metallopeptidase 1 (MMP1) Biomarker Activity (AID 2283024); details: primary human bronchial epithelial cells; actives raise or lower the signal
In short: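 ELISA measurement of MMP-1 after 24 h compound exposure of primary human bronchial epithelial cells. Changes in either direction fitted relative to DMSO; parallel SRB staining checked overt cytotoxicity.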

[6] = BSK_3C_Vis: BioMAP Diversity Plus: 3C Assay for Morphology Visualization (AID 2283025); details: primary human endothelial cells (HUVEC);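 note: fitted both ways so gain or loss versus DMSO counts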;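 for AC50: light microscopy image of cell morphology used as background control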
In short: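 Light-microscopy visualization of HUVEC cultures at 24 h post-treatment, with DMSO as baseline for bidirectional fitting.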

[7] = read-out: Pselectin, SELP (gene 6403); test: BSK_4H_Pselectin: BioMAP Diversity Plus: 4H Assay for Pselectin Biomarker Activity (AID 2283026); details: primary human endothelial cells (HUVEC); actives raise or lower the signal
In short: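 ELISA of surface P-selectin on HUVEC, 24 h after dosing, with parallel SRB staining (0.1% after 10% TCA fixation, 560 nm) for overt cytotoxicity. Activity fitted in both directions relative to DMSO.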

[8] = BSK_4H_SRB: Viability Assessment in the BioMAP Diversity Plus: 4H Assay (AID 2283027); details: primary human endothelial cells (HUVEC);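 note: cells exposed to compound for 24 h before staining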;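 for AC50: curves fitted both ways versus DMSO so AC50 may be loss or gain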
In short: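 Cytotoxicity readout: sulforhodamine B (0.1%) staining of total protein after 10% TCA fixation, measured at 560 nm in human umbilical vein endothelium at 24 h. DMSO set the baseline; fitting was bidirectional.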

[9] = read-out: Thrombomodulin, THBD (gene 7056); test: BSK_3C_Thrombomodulin: BioMAP Diversity Plus: 3C Assay for Thrombomodulin Biomarker Activity (AID 2283029); details: primary human endothelial cells (HUVEC); actives raise or lower the signal
In short: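 ELISA measurement of thrombomodulin on HUVEC surface 24 h after chemical dosing; activity fitted in both directions relative to DMSO vehicle.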

[10] = read-out: Urokinase-type plasminogen activator receptor (uPAR), PLAUR (gene 5329); test: BSK_4H_uPAR: BioMAP Diversity Plus: 4H Assay for Urokinase-type plasminogen activator receptor (uPAR) Biomarker Activity (AID 2283030); details: primary human endothelial cells (HUVEC); actives raise or lower the signal
In short: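 Primary human umbilical vein endothelial cells were exposed to chemical for 24 h before cell-surface uPAR was quantified by ELISA. Activity was fitted bidirectionally against the DMSO negative control baseline.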

[11] = read-out: Vascular endothelial growth factor receptor 2 (Homo sapiens) (UniProt P35968); test: BSK_4H_VEGFRII: BioMAP Diversity Plus: 4H Assay for Vascular endothelial growth factor receptor 2 (VEGFR2) Biomarker Activity (AID 2283031); details: primary human endothelial cells (HUVEC); actives raise or lower the signal
In short: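 Primary human umbilical vein endothelial cells in the BioMAP 4H system were dosed with test chemical, and 24 h later VEGFRII was measured by ELISA. Activity was fitted bidirectionally against DMSO as negative control and baseline.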

[12] = read-out: Human Leukocyte Antigen - DR isotype (HLADR), HLA-DRA (gene 3122); test: BSK_BE3C_HLADR: BioMAP Diversity Plus: BE3C Assay for Human Leukocyte Antigen - DR isotype (HLADR) Biomarker Activity (AID 2283032); details: primary human bronchial epithelial cells; actives raise or lower the signal
In short: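 Cell-surface HLA-DR ELISA readout at 24 h after dosing in the BE3C primary human lung bronchial epithelial system; gain or loss of signal against DMSO, with parallel sulforhodamine B staining of total protein for overt cytotoxicity.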

[13] = read-out: Vascular cell adhesion molecule 1 (VCAM1), VCAM1 (gene 7412); test: BSK_4H_VCAM1: BioMAP Diversity Plus: 4H Assay for Vascular cell adhesion molecule 1 (VCAM1) Biomarker Activity (AID 2283033); details: primary human endothelial cells (HUVEC); actives raise or lower the signal
In short: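 VCAM-1 ELISA read 24 h after chemical dosing of HUVEC in the BioMAP 4H system, with gain or loss of signal fitted relative to DMSO. Parallel SRB staining (560 nm) checked overt cytotoxicity.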

[14] = read-out: Interferon-gamma inducible Protein 10 (IP10), CXCL10 (gene 3627); test: BSK_BE3C_IP10: BioMAP Diversity Plus: BE3C Assay for Interferon-gamma inducible Protein 10 (IP10) Biomarker Activity (AID 2283034); details: primary human bronchial epithelial cells; actives raise or lower the signal
In short: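 IP-10 quantified by ELISA in human primary bronchial epithelial cell cultures at 24 hours post-dosing. Gain or loss of signal fitted relative to DMSO; parallel SRB staining assessed overt cytotoxicity.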

[15] = read-out: Monokine induced gamma interferon (MIG), CXCL9 (gene 4283); test: BSK_BE3C_MIG: BioMAP Diversity Plus: BE3C Assay for Monokine induced gamma interferon (MIG) Biomarker Activity (AID 2283035); details: primary human bronchial epithelial cells; actives raise or lower the signal;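 note: MIG protein measured by ELISA in BE3C cultures after 24 h of dosing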
In short: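 hu bronchial epithelial 1° cells, 24 h cpd; MIG by ELISA; bidirectional fit, DMSO = baseline.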

[16] = read-out: Transforming growth factor beta 1 (TGFb1), TGFB1 (gene 7040); test: BSK_BE3C_TGFb1: BioMAP Diversity Plus: BE3C Assay for Transforming growth factor beta 1 (TGFb1) Biomarker Activity (AID 2283036); details: primary human bronchial epithelial cells; actives raise or lower the signal
In short: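 ELISA readout of TGF-b1 from human lung bronchial epithelial primary cells, taken 24 h post-treatment. Gain or loss of signal fitted relative to DMSO baseline, with parallel SRB staining for overt cytotoxicity.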

[17] = read-out: Plasminogen activator inhibitor-1 (PAI1), SERPINE1 (gene 5054); test: BSK_BE3C_PAI1: BioMAP Diversity Plus: BE3C Assay for Plasminogen activator inhibitor-1 (PAI1) Biomarker Activity (AID 2283037); details: primary human bronchial epithelial cells; actives raise or lower the signal
In short: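 PAI-1 was measured by ELISA in human primary bronchial epithelial cultures 24 h after chemical dosing, with cytotoxicity checked by SRB total-protein staining in parallel cultures. Activity was fitted in both directions relative to DMSO.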

[18] = read-out: urokinase plasminogen activator (uPA), PLAU (gene 5328); test: BSK_BE3C_uPA: BioMAP Diversity Plus: BE3C Assay for urokinase plasminogen activator (uPA) Biomarker Activity (AID 2283038); details: primary human bronchial epithelial cells; actives raise or lower the signal
In short: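 Human primary bronchial epithelial cells were exposed to chemical for 24 h, then uPA levels were measured by ELISA. Responses were fitted bidirectionally against DMSO as negative control and baseline. Parallel SRB staining of total protein gauged overt cytotoxicity.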

[19] = read-out: Urokinase-type plasminogen activator receptor (uPAR), PLAUR (gene 5329); test: BSK_BE3C_uPAR: BioMAP Diversity Plus: BE3C Assay for Urokinase-type plasminogen activator receptor (uPAR) Biomarker Activity (AID 2283039); details: primary human bronchial epithelial cells; actives raise or lower the signal
In short: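 uPAR levels were measured by ELISA after 24 h compound treatment of primary human bronchial epithelial cells, fitted in both directions relative to DMSO. Parallel SRB staining served as the cytotoxicity read-out.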

Measured: AC50

human Vitamin D Receptor (VDR), VDR (gene 7421), sequence (P11473 whole entry, looked up, the tested form may be a part): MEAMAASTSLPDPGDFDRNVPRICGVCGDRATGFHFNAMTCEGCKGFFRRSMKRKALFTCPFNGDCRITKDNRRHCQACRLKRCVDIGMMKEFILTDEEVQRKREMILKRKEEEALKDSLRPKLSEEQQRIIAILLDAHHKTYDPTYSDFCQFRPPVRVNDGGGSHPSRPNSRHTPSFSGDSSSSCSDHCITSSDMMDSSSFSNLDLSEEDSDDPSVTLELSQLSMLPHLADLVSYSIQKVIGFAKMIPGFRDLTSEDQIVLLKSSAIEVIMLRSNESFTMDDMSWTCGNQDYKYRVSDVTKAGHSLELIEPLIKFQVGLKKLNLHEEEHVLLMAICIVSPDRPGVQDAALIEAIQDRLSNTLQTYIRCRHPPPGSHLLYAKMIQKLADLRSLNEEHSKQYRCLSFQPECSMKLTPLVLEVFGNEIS

C#CCN1C(=O)COc2cc(F)c(N3C(=O)C4=C(CCCC4)C3=O)cc21
active: [12] 3.97 µM
inactive: all other assays above

O=S(=O)(O)C(F)(F)C(F)(F)C(F)(F)C(F)(F)C(F)(F)C(F)(F)C(F)(F)C(F)(F)F
active: [6] 37.7 µM and 13.7 µM | [7] 12.2 µM and 3.81 µM | [10] 463 nM and 14.2 µM | [12] 23.1 µM [middle of 8 runs] | [14] 17.3 µM [middle of 7 runs] | [16] 28.6 µM and 12.1 µM and 19.2 µM | [18] 32 µM [middle of 4 runs] | [19] 33.2 µM and 32.7 µM and 6.81 µM
inactive: [1] | [2] | [3] | [5] | [6] | [7] | [8] | [9] | [10] | [11] | [13] | [16] | [17] | [18] | [19]

O=C(O)COc1ccc(Cl)cc1Cl
active: [19] 152 nM
not listed: [4] | [15]
inactive: all other assays above

O=[N+]([O-])/N=C1\NCCN1Cc1ccc(Cl)nc1
not listed: [4] | [15]
inactive: all other assays above

COP(=S)(OC)Oc1ccc([N+](=O)[O-])cc1
active: [1] 2.36 µM | [6] 14.4 µM | [8] 5.97 µM | [13] 20.1 µM | [16] 9.07 µM
not listed: [4] | [15]
inactive: all other assays above
